Results filed as inconclusive are left out. Where a call stands in place of a potency, no number is given. The source made the active and inactive calls. Unless noted, calls follow the shape of the dose curve; as a rule, active = well fitted curve in the direction sought with a large enough effect; inconclusive = small, poorly fitted or top-dose-only effect, or another doubt; inactive = no such curve, though single readings can be large; an effect the other way counts as inactive or inconclusive.
Columns and labels:
[1] = Quantitative high throughput screen for delayed death inhibitors of the malarial parasite plastid, 96 hour incubation (AID 488745); conditions: Plasmodium falciparum growth; also: potency is read from the fitted curve at half-maximal effect; nearly all actives have a fitted effect of over 70% in size
Summary of the method: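 Readout is firefly luciferase luminescence from an integrated reporter in P. falciparum; lower signal marks inhibited growth. Cultures at 2% hematocrit and 0.1% parasitemia were treated with compound across two generations (96 h, 37 C, 5% CO2).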

[2] = Quantitative high throughput screen for delayed death inhibitors of the malarial parasite plastid, 48 hour incubation (AID 488752); conditions: Plasmodium falciparum growth; also: potency is read from the fitted curve at half-maximal effect; nearly all actives have a fitted effect of over 65% in size
Summary of the method: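 First, compound was pinned into RPMI 1640 medium containing 0.5% Albumax. Next, reporter-parasite-infected erythrocytes were added to 2% hematocrit and 0.1% parasitemia. After 48 h at 37 C under 5% CO2, luciferase detection reagent was added and luminescence read.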

[3] = biological target: M-phase phosphoprotein 8 (Homo sapiens) (UniProt Q99549); assay: qHTS Validation Assay for Inhibitors for MPP8 Chromodomain Interactions with Methylated Histone Tails (AID 488949); conditions: AlphaScreen MPP8 binding to H3K9me3 peptide; series mostly up to 114 µM;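 also: AlphaScreen signal from MPP8 chromodomain bound to biotinylated H3K9me3 peptide; top concentration of the series differs between compounds; nearly all actives have a fitted effect of over 55% in size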
Summary of the method: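 Disruption of the preformed MPP8–trimethyl-H3K9 peptide complex (both 50 nM, 30 min, RT) is measured after 30 min compound exposure, using AlphaScreen proximity beads; aurintricarboxylic acid titration serves as plate control.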

[4] = biological target: DNA polymerase III PolC-type (Bacillus subtilis (strain 168)) (UniProt P13267); assay: qHTS Validation Assay for the Inhibitors of DNA Replication in Gram-Positive Bacteria (AID 485295); conditions: Gram-positive bacterial DNA replication assay; series mostly up to 57.1 µM;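 also: reconstituted holoenzyme with PolC plus beta clamp SSB and primase; PicoGreen fluorescence of double-stranded DNA made on primed circular M13 template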
Summary of the method: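 Primed replication of single-stranded M13Gori by a four-protein B. subtilis holoenzyme is measured at room temperature. Double-stranded product is quantified by PicoGreen fluorescence after an EDTA stop; inhibition is scaled between DMSO and EDTA controls.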

[5] = biological target: Tumor susceptibility gene 101 protein (Homo sapiens) (UniProt Q99816); assay: qHTS Validation Assay for Iinhibitors of HIV-1 Budding by Blocking the Interaction of PTAP/TSG101 (AID 485342; calls by dose curve); conditions: TSG101-PTAP binding, fluorescence polarization, 4-point titration; series mostly up to 115 µM
Summary of the method: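 Fluorescence anisotropy measured PTAP-Tsg101 interaction. Final concentrations were 10 uM protein domain and 50 nM labeled peptide, equilibrated 20 min at room temperature.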

[6] = biological target: Beta-2 adrenergic receptor (Homo sapiens) (UniProt P07550); assay: qHTS validation assay of beta-arrestin-biased ligands of beta2-adrenergic receptor (AID 485366); conditions: cell-based beta-arrestin recruitment to ADRB2, qHTS; series mostly up to 46.1 µM
Summary of the method: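 qHTS, Tango cells, 1500 cells/well, DMEM + 1% FBS. Cpd 18 hr at 37 degrees C. Luciferin/ATP/CoA detection mix, 15 min RT, luminescence read. %Activity from corrected signal; CRC fit, curve class.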

[7] = biological target: ATP-dependent 6-phosphofructokinase (Trypanosoma brucei brucei) (UniProt O15648); assay: qHTS Validation Assay to Find Inhibitors of T. brucei phosphofructokinase (AID 485368); conditions: T. brucei PFK enzyme assay, qHTS 7-point titration; at 57.5 µM (top of the series)
Summary of the method: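 Luminescent ADP detection measures PFK turnover of fructose-6-phosphate (0.5 mM) with ATP (0.1 mM) at pH 8.0. Reaction runs 45 min at room temperature with 1.25 nM enzyme; inhibitors tested as titrations up to 57 uM.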

[8] = biological target: Thioredoxin reductase 1, cytoplasmic (Rattus norvegicus) (UniProt O89049); assay: qHTS Assay for Substrates of Mammalian Selenoprotein Thioredoxin Reductase 1 (TrxR1) (AID 488772); conditions: purified TrxR1, NADPH consumption substrate assay; series mostly up to 57.1 µM;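 also: NADPH fluorescence in the first read after selenite addition and not the 8 min delta; a drop in NADPH fluorescence below the no-compound background marks a TrxR1 substrate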
Source text: (§1) The selenoprotein thioredoxin reductase (TrxR; EC 1.8.1.9) is a FAD containing homodimeric pyridine nucleotide-disulfide oxidoreductase with many cellular roles. Together with NADPH and its prime substrate thioredoxin (Trx), the enzyme forms the core of the Trx system. The mammalian Trx system exerts a wide spectrum of functions including redox regulation, antioxidant defense, regulation of transcription factors as well as support of cell growth and replication. Many of these functions involve the reduction of Trx, which may subsequently reduce a number of different substrates including ribonucleotide reductase, peroxiredoxins or NFkB. […]
(§2) This BioAssay is a validation of an NADPH fluorescence-based, dual-purpose qHTS rTrxR1 assay designed to find potential inhibitors and substrates of rTrxR1. […]
(§3) Assay protocol: 2 uL of reagents (buffer in column 4 as negative control and 90 nM rTrxR1 in columns 1-3 and 5-48) were dispensed into Greiner black solid-bottom 1,536-well assay plates, followed by 1 uL of NADPH (400 uM final concentration) to each well. […] The plate was immediately transferred to a ViewLux high-throughput CCD imager (PerkinElmer), wherein kinetic measurements of NADPH fluorescence (Ex 340 nm, Em 450 nm) were acquired (8 minute kinetic read, see Table 1). […]

[9] = biological target: Thioredoxin reductase 1, cytoplasmic (Rattus norvegicus) (UniProt O89049); assay: qHTS Assay for Inhibitors of Mammalian Selenoprotein Thioredoxin Reductase 1 (TrxR1) (AID 488773); conditions: purified TrxR1 enzyme activity; series mostly up to 57.1 µM;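 also: drop in NADPH fluorescence over an 8 min run after selenite addition; nearly all actives have a fitted effect of over 40% in size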
Source text: as §1, §2, §3

[10] = biological target: Flap endonuclease 1 (Homo sapiens) (UniProt P39748); assay: qHTS Validation Assay for the Inhibitors of Human Flap endonuclease 1 (FEN1) (AID 488816); conditions: FEN1 nuclease activity, fluorogenic DNA substrate; series mostly up to 57.1 µM
Summary of the method: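 qHTS format: compounds and 10 nM FEN1 incubated 15 min at room temperature before adding 50 nM substrate. Cleavage followed by reads at 0 and 15 min; normalized data fitted to a four-parameter Hill curve.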

Chain of M-phase phosphoprotein 8 (Homo sapiens) (Q99549 whole entry, looked up): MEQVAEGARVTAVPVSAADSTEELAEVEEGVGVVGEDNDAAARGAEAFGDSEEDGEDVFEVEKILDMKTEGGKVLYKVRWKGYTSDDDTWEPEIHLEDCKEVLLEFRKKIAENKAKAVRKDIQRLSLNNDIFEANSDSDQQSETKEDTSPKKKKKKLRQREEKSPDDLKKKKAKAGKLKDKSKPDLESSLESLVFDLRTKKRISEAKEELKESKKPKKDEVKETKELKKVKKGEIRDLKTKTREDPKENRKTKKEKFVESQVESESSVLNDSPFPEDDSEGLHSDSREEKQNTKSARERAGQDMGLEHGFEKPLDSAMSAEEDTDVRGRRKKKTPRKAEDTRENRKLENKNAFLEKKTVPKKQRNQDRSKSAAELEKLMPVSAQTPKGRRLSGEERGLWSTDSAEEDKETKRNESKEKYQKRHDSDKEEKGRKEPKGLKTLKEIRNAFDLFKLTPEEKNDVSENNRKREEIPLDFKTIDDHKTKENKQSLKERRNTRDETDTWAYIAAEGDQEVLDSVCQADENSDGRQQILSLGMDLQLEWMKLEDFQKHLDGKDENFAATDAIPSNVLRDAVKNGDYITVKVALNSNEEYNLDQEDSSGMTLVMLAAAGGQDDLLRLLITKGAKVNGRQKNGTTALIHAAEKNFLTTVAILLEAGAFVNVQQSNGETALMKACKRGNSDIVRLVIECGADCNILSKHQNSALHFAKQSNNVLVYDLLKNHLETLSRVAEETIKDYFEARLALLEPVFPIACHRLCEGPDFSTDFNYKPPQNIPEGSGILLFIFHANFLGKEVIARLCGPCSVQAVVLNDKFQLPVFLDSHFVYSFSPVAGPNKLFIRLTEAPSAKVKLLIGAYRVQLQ
Chain of Thioredoxin reductase 1, cytoplasmic (Rattus norvegicus) (O89049 whole entry, looked up): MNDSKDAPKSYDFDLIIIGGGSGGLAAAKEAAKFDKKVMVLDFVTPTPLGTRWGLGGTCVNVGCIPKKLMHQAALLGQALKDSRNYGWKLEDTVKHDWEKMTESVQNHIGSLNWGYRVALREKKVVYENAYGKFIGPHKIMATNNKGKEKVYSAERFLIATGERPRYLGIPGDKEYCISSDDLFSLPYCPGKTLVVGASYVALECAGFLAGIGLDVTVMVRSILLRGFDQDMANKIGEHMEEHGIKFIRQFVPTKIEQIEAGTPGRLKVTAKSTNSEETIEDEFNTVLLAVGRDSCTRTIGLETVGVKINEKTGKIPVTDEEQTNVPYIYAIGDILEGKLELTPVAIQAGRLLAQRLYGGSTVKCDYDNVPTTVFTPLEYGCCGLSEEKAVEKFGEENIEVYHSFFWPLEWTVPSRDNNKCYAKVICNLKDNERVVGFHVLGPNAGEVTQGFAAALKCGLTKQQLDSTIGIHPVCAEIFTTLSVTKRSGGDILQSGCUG
Chain of Flap endonuclease 1 (Homo sapiens) (P39748 whole entry, looked up): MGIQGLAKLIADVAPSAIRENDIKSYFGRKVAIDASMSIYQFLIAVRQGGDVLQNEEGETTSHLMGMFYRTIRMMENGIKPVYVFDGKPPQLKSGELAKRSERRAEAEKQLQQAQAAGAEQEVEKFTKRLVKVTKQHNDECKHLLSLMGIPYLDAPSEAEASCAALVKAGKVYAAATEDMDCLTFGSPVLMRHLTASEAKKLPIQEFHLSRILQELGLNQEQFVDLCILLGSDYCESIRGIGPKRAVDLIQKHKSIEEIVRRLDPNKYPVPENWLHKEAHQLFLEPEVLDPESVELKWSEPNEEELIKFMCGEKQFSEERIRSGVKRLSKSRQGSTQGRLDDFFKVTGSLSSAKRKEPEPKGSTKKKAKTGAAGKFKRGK
Chain of ATP-dependent 6-phosphofructokinase (Trypanosoma brucei brucei) (O15648 whole entry, looked up): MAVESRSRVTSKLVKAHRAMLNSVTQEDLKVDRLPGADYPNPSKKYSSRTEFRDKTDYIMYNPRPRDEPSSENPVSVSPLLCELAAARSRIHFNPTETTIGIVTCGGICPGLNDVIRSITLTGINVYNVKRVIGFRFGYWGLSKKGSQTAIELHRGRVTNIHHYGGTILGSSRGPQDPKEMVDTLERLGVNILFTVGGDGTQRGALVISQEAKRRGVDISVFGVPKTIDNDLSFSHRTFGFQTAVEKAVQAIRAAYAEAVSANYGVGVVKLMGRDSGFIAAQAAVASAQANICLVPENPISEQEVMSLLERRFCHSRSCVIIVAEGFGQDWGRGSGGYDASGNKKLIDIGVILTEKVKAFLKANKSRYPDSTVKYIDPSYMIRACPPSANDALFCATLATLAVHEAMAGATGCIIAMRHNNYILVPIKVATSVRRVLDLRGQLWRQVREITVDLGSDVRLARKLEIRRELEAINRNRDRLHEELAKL
Chain of Tumor susceptibility gene 101 protein (Homo sapiens) (Q99816 whole entry, looked up, the tested form may be a part): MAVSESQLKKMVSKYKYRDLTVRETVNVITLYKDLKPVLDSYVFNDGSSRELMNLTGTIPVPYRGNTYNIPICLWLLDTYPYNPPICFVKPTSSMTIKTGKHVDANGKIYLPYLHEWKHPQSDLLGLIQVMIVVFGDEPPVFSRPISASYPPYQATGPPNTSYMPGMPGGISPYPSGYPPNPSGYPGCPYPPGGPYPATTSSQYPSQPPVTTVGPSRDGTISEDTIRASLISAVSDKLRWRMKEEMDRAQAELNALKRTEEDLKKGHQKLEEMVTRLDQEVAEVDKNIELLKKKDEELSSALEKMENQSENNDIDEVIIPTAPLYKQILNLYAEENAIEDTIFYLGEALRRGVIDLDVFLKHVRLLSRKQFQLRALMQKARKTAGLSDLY
Chain of Beta-2 adrenergic receptor (Homo sapiens) (P07550 whole entry, looked up): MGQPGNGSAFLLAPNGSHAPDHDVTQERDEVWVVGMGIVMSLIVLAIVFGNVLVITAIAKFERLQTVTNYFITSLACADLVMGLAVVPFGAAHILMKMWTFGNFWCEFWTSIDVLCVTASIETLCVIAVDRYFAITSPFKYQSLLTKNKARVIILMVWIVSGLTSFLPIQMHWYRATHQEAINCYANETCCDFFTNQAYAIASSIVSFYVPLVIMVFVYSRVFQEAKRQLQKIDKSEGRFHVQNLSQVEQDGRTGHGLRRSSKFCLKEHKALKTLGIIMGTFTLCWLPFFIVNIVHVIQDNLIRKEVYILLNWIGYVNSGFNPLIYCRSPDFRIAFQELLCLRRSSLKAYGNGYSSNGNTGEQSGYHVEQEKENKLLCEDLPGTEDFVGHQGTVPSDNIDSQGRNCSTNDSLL
Chain of DNA polymerase III PolC-type (Bacillus subtilis (strain 168)) (P13267 whole entry, looked up): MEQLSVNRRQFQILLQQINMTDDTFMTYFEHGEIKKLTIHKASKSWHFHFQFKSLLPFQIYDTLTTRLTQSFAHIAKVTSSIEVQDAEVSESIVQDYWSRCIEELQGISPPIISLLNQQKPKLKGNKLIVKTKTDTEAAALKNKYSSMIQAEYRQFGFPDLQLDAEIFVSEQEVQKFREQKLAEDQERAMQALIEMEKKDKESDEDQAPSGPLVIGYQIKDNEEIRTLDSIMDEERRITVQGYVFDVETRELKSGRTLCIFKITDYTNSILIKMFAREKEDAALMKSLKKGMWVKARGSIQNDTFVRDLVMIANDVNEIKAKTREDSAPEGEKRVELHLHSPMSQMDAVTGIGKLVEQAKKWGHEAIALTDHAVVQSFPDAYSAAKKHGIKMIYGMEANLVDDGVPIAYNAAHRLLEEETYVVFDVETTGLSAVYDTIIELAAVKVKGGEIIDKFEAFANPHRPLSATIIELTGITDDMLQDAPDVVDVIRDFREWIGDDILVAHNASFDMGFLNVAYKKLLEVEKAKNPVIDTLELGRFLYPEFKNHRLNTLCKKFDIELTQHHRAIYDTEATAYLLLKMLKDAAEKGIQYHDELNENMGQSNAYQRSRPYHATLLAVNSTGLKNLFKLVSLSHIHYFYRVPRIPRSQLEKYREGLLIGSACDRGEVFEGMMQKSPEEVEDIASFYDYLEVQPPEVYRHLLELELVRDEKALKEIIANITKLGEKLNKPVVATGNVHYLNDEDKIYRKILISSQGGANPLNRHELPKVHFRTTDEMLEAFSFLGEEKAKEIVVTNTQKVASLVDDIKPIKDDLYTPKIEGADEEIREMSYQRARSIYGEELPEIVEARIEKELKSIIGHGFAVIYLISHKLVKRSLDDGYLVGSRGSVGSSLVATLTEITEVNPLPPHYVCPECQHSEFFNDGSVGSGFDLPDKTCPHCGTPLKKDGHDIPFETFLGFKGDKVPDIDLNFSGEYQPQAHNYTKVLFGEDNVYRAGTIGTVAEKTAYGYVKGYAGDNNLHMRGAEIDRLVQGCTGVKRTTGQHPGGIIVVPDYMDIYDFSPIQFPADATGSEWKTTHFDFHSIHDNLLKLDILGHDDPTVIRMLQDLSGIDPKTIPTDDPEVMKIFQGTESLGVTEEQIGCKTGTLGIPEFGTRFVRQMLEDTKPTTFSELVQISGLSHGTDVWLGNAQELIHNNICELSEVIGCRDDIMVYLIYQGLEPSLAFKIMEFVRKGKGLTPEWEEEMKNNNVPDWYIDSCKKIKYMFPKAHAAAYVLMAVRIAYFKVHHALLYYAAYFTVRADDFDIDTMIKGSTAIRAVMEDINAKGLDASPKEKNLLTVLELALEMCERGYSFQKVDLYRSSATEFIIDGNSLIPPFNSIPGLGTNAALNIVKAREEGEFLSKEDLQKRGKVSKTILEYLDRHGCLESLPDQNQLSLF

SMILES | Potency [1] | Potency [2] | outcome [3] | outcome [4] | outcome [5] | outcome [6] | outcome [7] | outcome [8] | outcome [9] | outcome [10]
CC[C@H](CO)Nc1nc(NCc2ccccc2)c2ncn(C(C)C)c2n1 | 1040 nM (active) | 4650 nM (active) | inactive |  |  |  |  |  |  | 
O=c1c2ccccc2nc2n1CCc1c-2[nH]c2ccccc12 |  |  | inactive | inactive | inactive | inactive | inactive | inactive | inactive | inactive
